# Where a name gives a salt, the structure may show the parent alone. Over roughly 1,900 compounds, “relative cell viability (CellTiter-Glo), compound plus cabozantinib, relative to the cabozantinib arm (arm median 1.05; reference not stated)” has its median near 1.1; the lowest 2% begin near 0.15. Only a selection was taken, and the lowest values are over-represented in it overall.
# Test system: Hep3B
# Experiment: relative cell viability (CellTiter-Glo), compound plus cabozantinib, relative to the cabozantinib arm (arm median 1.05; reference not stated) (fraction); higher = more viable cells (less growth inhibition)
# Details: cabozantinib 2 µM; 4 days
row,SMILES,relative cell viability
1,COC(=O)N[C@H](C(=O)N1CC2(CC2)C[C@H]1c1nc(-c2ccc3c(c2)C(F)(F)c2cc(-c4ccc5[nH]c([C@@H]6[C@H]7CC[C@H](C7)N6C(=O)[C@@H](NC(=O)OC)C(C)C)nc5c4)ccc2-3)c[nH]1)C(C)C [Ledipasvir (GS5885)],1
2,FC(F)(F)c1ccc(CNc2ccc(Cc3c[nH]c4ncc(Cl)cc34)cn2)cn1 [Pexidartinib (PLX3397)],1.07
3,C[C@H]1COC2=C1C(=O)C(=O)c1c2ccc2c1CCCC2(C)C [Cryptotanshinone],0.918
4,C=CC(=O)Nc1cccc(Nc2nc(Nc3ccc(N4CCN(C(C)=O)CC4)cc3OC)ncc2C(F)(F)F)c1,0.831
5,COc1nc(C)cnc1NS(=O)(=O)c1cccnc1-c1ccc(-c2nnco2)cc1 [Zibotentan (ZD4054)],1.22
6,C/C(=N\NC(=S)N1CCC1)c1ccccn1,0.0579
7,CC1=CC(=O)c2ccccc2C1=O [Menadione],1.05
8,CC(C)(C)C(=O)Nc1ccc2c(c1)C(=O)C(=O)c1ccccc1-2,0.0959
9,CC(=O)Nc1ccccc1 [Acetanilide],1.07
10,C[C@H]1O[C@@H](O[C@H]2[C@@H](O)C[C@H](O[C@H]3[C@@H](O)C[C@H](O[C@H]4CC[C@@]5(C)[C@H](CC[C@@H]6[C@@H]5C[C@@H](O)[C@]5(C)[C@@H](C7=CC(=O)OC7)CC[C@]65O)C4)O[C@@H]3C)O[C@@H]2C)C[C@H](O)[C@@H]1O [Digoxin],0.0999
11,"CO[C@H]1C[C@@H]2CC[C@@H](C)[C@@](O)(O2)C(=O)C(=O)N2CCCC[C@H]2C(=O)O[C@H]([C@H](C)C[C@@H]2CC[C@@H](OP(C)(C)=O)[C@H](OC)C2)CC(=O)[C@H](C)/C=C(\C)[C@@H](O)[C@@H](OC)C(=O)[C@H](C)C[C@H](C)/C=C/C=C/C=C/1C [Ridaforolimus (Deforolimus, MK-8669)]",1.3
12,CN/C(=N\CCSCc1nc[nH]c1C)NC#N [Cimetidine],0.986
13,COc1cccc2c1C(=O)c1c(O)c3c(c(O)c1C2=O)C[C@@](O)(C(=O)CO)C[C@@H]3O[C@H]1C[C@H](N)[C@@H](O)[C@H](C)O1 [Epirubicin HCl],0.045
14,COc1cccc2c1C(=O)c1c(O)c3c(c(O)c1C2=O)C[C@@](O)(C(=O)CO)C[C@@H]3O[C@H]1C[C@H](N)[C@H](O)[C@H](C)O1 [Doxorubicin (Adriamycin)],0.111
15,COc1cccc2c1C(=O)c1c(O)c3c(c(O)c1C2=O)C[C@@](O)(C(C)=O)C[C@@H]3O[C@H]1C[C@H](N)[C@H](O)[C@H](C)O1 [Daunorubicin HCl],0.0514
16,COc1cccc2c1C(=O)c1c(O)c3c(c(O)c1C2=O)C[C@@](O)(C(=O)CO)C[C@@H]3O[C@H]1C[C@H](N)[C@H](O[C@@H]2CCCCO2)[C@H](C)O1 [Pirarubicin],0.178
17,Cc1onc(-c2ccccc2Cl)c1C(=O)N[C@@H]1C(=O)N2[C@@H]1SC(C)(C)[C@@H]2C(=O)O [Cloxacillin Sodium],1.1

row,SMILES,relative cell viability
1,C=C1CC[C@H](O)C/C1=C/C=C1\CCC[C@]2(C)[C@@H]([C@H](C)CCCC(C)(C)O)CC[C@@H]12 [Calcifediol],0.993
2,CC[C@H](C)C[C@H](C)CCCCCCCCC(=O)N[C@H]1C[C@@H](O)[C@@H](NCCN)NC(=O)[C@@H]2[C@@H](O)CCN2C(=O)[C@H]([C@H](O)CCN)NC(=O)[C@H]([C@H](O)[C@@H](O)c2ccc(O)cc2)NC(=O)[C@@H]2C[C@@H](O)CN2C(=O)[C@H]([C@@H](C)O)NC1=O [Caspofungin Acetate],1.1
3,Nc1ncnc2n[nH]c(Nc3ccc(F)cc3)c12,1.05
4,Cc1ccc(C(=O)Nc2ccc(CN3CCN(C)CC3)c(C(F)(F)F)c2)cc1C#Cc1cnc2cccnn12,0.127
5,Cc1ccc(NC(=O)c2ccc(CN3CC[C@H](N(C)C)C3)c(C(F)(F)F)c2)cc1Nc1nccc(-c2cncnc2)n1 [Bafetinib (INNO-406)],1.05
6,Cc1ccc(C(=O)Nc2ccc(CN3CCN(C)CC3)c(C(F)(F)F)c2)cc1C#Cc1cnc2[nH]ncc2c1,0.279
7,CC(C)(F)C[C@H](N[C@@H](c1ccc(-c2ccc(S(C)(=O)=O)cc2)cc1)C(F)(F)F)C(=O)NC1(C#N)CC1 [Odanacatib (MK-0822)],1.15
8,COc1cc(C(=O)NS(=O)(=O)c2ccccc2C)ccc1Cc1cn(C)c2ccc(NC(=O)OC3CCCC3)cc12 [Zafirlukast],0.9
9,CN1CCc2c(c3ccccc3n2Cc2ccc(C(=O)NO)cc2)C1 [Tubastatin A HCl],1.01
10,Cn1cc(CNCC2CCN(c3ncc(C(=O)NO)cn3)CC2)c2ccccc21,0.121
11,CN1CCc2c(c3ccccc3n2Cc2ccc(C(=O)NO)cc2)C1 [Tubastatin A],1.16
12,C[C@H](NCc1ccc(OCc2cccc(F)c2)cc1)C(N)=O [Safinamide Mesylate],1.22
13,OC[C@H]1O[C@@H](OCCc2ccc(O)cc2)[C@H](O)[C@@H](O)[C@@H]1O [Salidroside],0.974
14,C[C@H]1O[C@H](O[C@H]2[C@H](O)[C@@H](O)[C@@H](O[C@H]3[C@H](O)[C@@H](O)C(O)O[C@@H]3CO)O[C@@H]2CO)[C@H](O)[C@@H](O)[C@@H]1N[C@H]1C=C(CO)[C@@H](O)[C@H](O)[C@H]1O (stereo partly drawn) [Acarbose],1.21
15,O=C1c2cccc(O)c2C(=O)c2c(O)cc(CO)cc21 [Aloe-emodin],1.04
16,O=C1c2c(O)ccc(O)c2C(=O)c2c(NCCNCCO)ccc(NCCNCCO)c21 [Mitoxantrone HCl],0.0809
